For test [1], the target named is Ribosomal protein S6 kinase alpha-6 (Homo sapiens) (UniProt Q9UK32). As to conditions: at 1 µM.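 Note: each value is a mean inhibition of RSK4 from a GSK PKIS panel screen.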
For test [2], the target named is T1, Serine/threonine-protein kinase Sgk1 (Homo sapiens) (UniProt O00141).
T1 sequence (whole entry): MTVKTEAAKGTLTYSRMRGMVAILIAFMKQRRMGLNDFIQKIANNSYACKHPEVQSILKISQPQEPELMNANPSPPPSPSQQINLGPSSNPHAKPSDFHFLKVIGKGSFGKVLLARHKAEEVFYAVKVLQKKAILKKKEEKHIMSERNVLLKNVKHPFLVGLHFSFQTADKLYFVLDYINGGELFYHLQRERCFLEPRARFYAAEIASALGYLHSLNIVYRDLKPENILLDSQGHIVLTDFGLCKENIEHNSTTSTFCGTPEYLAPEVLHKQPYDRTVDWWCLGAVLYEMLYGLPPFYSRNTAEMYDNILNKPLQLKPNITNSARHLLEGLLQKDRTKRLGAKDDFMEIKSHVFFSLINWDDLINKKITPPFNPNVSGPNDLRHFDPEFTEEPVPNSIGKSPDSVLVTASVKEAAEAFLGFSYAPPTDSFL
As to conditions: at 0.1 µM.

In test [3] the target is T1, Serine/threonine-protein kinase Sgk1 (Homo sapiens). To be noted: at 1 µM.
Test [4] concerns the target T2, Serine/threonine-protein kinase Sgk2 (Homo sapiens) (UniProt Q9HBY8).
T2 sequence (whole entry): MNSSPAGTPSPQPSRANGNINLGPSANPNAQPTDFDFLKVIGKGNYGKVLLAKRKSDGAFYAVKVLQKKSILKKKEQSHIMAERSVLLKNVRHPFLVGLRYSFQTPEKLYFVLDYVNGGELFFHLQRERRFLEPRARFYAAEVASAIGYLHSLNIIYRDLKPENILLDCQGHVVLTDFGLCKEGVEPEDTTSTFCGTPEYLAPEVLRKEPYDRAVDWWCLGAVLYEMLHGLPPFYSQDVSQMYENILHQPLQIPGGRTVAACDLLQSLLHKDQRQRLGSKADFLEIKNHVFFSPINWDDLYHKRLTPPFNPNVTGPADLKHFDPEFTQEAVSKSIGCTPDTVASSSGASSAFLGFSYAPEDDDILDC
To be noted: at 0.1 µM.

The target in test [5] is T2, Serine/threonine-protein kinase Sgk2 (Homo sapiens). As to conditions: at 1 µM.
Test [6] has as its target T3, Serine/threonine-protein kinase Sgk3 (Homo sapiens) (UniProt Q96BR1).
T3 sequence (whole entry): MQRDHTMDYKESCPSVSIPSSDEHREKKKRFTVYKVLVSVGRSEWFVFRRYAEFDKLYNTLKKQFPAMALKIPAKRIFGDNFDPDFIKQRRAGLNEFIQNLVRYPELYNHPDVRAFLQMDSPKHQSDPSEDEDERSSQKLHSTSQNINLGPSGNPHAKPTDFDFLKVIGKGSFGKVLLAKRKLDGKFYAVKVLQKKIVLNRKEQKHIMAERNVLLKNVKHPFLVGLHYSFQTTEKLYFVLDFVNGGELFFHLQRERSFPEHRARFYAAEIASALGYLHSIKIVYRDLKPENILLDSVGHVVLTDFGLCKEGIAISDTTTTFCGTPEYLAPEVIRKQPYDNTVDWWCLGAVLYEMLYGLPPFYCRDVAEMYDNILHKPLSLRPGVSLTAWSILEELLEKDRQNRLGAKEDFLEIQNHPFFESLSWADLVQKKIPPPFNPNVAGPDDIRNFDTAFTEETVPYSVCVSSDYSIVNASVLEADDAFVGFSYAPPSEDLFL
As to conditions: at 0.1 µM.

Test [7] has as its target T3, Serine/threonine-protein kinase Sgk3 (Homo sapiens). As to conditions: at 1 µM.
The target of test [8] is 5'-AMP-activated protein kinase catalytic subunit alpha-1 (Homo sapiens) (UniProt Q13131). To be noted: at 0.1 µM.
For test [9] the target is unchanged. As to conditions: at 1 µM.
The target in test [10] is 5'-AMP-activated protein kinase catalytic subunit alpha-2 (Homo sapiens) (UniProt P54646). As to conditions: at 0.1 µM.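 Note: mean inhibition measured on the AMPK complex of alpha2, beta1 and gamma1 subunits.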

14 compounds from ChEMBL document CHEMBL1961873, “Compounds: GSK PKIS; Assays: Nanosyn kinase panel” (2012) can be followed below.

Ribosomal protein S6 kinase alpha-6 (Homo sapiens), sequence (Q9UK32 whole entry): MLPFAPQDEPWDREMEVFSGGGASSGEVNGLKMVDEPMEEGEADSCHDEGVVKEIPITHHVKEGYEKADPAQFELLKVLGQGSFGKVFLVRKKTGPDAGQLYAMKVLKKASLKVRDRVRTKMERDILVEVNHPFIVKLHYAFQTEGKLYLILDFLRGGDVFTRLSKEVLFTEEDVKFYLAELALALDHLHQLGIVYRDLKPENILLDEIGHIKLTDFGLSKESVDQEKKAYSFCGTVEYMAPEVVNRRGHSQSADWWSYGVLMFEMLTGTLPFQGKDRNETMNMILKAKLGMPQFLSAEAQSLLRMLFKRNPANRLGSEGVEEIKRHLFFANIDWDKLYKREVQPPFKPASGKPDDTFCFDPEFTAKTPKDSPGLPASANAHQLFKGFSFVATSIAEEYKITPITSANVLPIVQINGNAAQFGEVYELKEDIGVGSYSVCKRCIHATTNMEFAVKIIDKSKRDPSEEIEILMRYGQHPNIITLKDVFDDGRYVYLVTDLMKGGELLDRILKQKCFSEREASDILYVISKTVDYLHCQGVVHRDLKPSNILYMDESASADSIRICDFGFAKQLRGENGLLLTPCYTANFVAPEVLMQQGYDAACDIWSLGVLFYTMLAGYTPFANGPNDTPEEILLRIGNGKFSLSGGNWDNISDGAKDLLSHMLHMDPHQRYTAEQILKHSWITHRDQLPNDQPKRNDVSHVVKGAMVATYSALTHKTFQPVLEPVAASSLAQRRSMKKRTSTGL
5'-AMP-activated protein kinase catalytic subunit alpha-1 (Homo sapiens), sequence (Q13131 whole entry, looked up): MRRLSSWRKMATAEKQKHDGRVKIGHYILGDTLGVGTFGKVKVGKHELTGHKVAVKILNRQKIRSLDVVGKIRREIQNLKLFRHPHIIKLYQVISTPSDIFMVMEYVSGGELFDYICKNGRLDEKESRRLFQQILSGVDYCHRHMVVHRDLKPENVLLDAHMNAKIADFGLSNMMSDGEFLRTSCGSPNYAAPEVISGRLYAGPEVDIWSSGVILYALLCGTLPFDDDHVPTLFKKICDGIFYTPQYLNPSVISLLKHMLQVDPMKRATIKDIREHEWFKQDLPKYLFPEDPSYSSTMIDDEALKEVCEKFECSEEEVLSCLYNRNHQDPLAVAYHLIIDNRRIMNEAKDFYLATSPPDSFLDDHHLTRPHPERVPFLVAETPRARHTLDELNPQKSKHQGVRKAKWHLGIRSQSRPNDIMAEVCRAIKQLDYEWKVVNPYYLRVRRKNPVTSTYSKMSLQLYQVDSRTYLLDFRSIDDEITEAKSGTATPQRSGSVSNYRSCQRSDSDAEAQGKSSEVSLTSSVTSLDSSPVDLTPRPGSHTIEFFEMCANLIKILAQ
5'-AMP-activated protein kinase catalytic subunit alpha-2 (Homo sapiens), sequence (P54646 whole entry, looked up): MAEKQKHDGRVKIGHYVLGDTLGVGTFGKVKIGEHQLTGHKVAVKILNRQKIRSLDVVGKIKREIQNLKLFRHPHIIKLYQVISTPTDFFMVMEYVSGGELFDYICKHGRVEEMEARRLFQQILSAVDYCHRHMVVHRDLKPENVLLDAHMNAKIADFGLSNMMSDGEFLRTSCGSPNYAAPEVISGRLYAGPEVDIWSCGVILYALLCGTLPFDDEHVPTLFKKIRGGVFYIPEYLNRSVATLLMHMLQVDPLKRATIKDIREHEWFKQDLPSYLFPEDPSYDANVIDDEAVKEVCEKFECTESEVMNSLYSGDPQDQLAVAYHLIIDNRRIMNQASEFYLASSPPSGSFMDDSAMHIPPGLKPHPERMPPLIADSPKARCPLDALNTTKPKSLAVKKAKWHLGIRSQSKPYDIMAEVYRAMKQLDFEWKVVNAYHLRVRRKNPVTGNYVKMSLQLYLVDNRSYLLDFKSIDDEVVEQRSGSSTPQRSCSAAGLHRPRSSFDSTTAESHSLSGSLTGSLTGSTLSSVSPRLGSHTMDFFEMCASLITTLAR

As to `NS(=O)(=O)c1ccc(-c2ccc3c(NC(=O)C4CC4)n[nH]c3c2)cc1`, the inhibition in test [1] was 3.54%; in test [2] it was 0.35%; in test [3], 14.6%; in test [4], -0.5%; in test [5], 3.35%; in [6], -0.5%. Besides, the inhibition in test [7] was -1.93%; in [8], 2.61%; in [9], 2.22%; in [10], -0.68%.

`Fc1ccc(-c2ncn(C3CCNCC3)c2-c2ccnc(Oc3ccccc3)n2)cc1`: the inhibition in test [1] was -1.23%; in test [2], 0.46%; in [3], 0.24%; in test [4], 0.49%; in test [5], 2.09%; in test [6], 0.78%. Moreover, the inhibition in [7] was 2.18%; in [8], 2.1%; in [9], 0.47%; in test [10], 2.07%.

In the case of `COc1cc2c(cc1Nc1nc(Nc3ccsc3C(N)=O)c3cc[nH]c3n1)N(C(=O)CN(C)C)CCC2`, the inhibition in test [1] is 16.4%; in [2], 3.82%; in test [3], 2.11%; in test [4], 2.89%; in [5], 2.84%; in [6], -0.08%. Also, the inhibition in test [7] is -0.04%; in [8], 1.03%; in [9] it was -0.4%; in test [10], 0.93%.

For the compound `NS(=O)(=O)c1ccc(N/C=C2\C(=O)Nc3ccc4ncsc4c32)cc1`, the inhibition stood at 59.9% in [1]; 9.85% in test [2]; 47.5% in test [3]; 4.72% in [4]; 18.4% in test [5]; 3.8% in [6]. Also, the inhibition in test [7] amounted to 10.2%; in [8], 21.1%; in test [9], 59.9%; in test [10], 14.4%.

On to `COc1cc(C=NNc2ncnc3c2cnn3Cc2ccccc2)ccc1O`, for which the inhibition is 2.26% in test [1]; -3.31% in [2]; 3.11% in test [3]; -3% in [4]; -2.21% in [5]; -2.5% in test [6]. Further, the inhibition is -0.29% in [7], -1.23% in test [8], -0.19% in [9] and -2.17% in test [10].

As for `Nc1nonc1-c1nc2cnccc2n1C1CCCCC1`, the inhibition is 30.9% in test [1]; 1.2% in test [2]; 13.2% in [3]; 5.9% in test [4]; 40.5% in test [5]; 7.01% in test [6]. Moreover, the inhibition in [7] is 41.7%; in [8], 0.66%; in test [9] it was 5.36%; in test [10], -0.2%.

Regarding `Cc1cc(-c2ccco2)cc(C)c1/C=C/c1cncc(-c2nn[nH]n2)c1`, the inhibition was -0.53% in test [1]; 2.78% in test [2]; 0.73% in test [3]; -0.62% in test [4]; -1.7% in [5]; -0.03% in [6]. In addition, the inhibition was -0.92% in [7], 0.43% in test [8], 1.33% in [9] and 0.25% in test [10].

As to `CCn1c(-c2nonc2N)nc2c(C#CC(C)(C)O)nc(O[C@@H](CN)c3ccccc3)cc21`, the inhibition in test [1] was found to be 23.4%; in [2], 4%; in test [3], 34.2%; in test [4] it was 5.31%; in test [5] it was 3.43%; in test [6], 64.9%. Moreover, the inhibition amounted to 94.2% in test [7], 79.2% in [8], 88.1% in [9] and 24.6% in test [10].

In the case of `CCn1c(-c2nonc2N)nc2c(C#CC(C)(C)O)ncc(OCC3CCNCC3)c21`, the inhibition in test [1] is 7.82%; in test [2] it was 5.12%; in [3], 10.5%; in [4] it was 2.67%; in test [5] it was 8.07%; in [6], 21.6%. Also, the inhibition turned out to be 67.4% in [7], 13.8% in test [8], 51.9% in test [9] and 3.32% in test [10].

For the compound `COc1cccc(-n2ncc3c(N/N=C/c4ccncc4)ncnc32)c1`, the inhibition in [1] was determined as 4.33%; in test [2], 6.01%; in test [3] it was 16.1%; in test [4], 4.49%; in [5] it was 11.9%; in [6], 5.19%. Further, the inhibition amounted to 6.6% in test [7], 2.59% in [8], 9.15% in test [9] and 2.26% in test [10].

With `CCn1c(-c2nonc2N)nc2c(C#CC(C)(C)O)ncc(OC[C@@H]3CCCN3)c21`, the inhibition is 8.09% in test [1]; 1.28% in test [2]; 2.09% in [3]; 3.27% in test [4]; 2.29% in test [5]; 12.7% in test [6]. In addition, the inhibition in test [7] is 47.4%; in test [8] it was 6%; in [9] it was 39.3%; in [10], 0.91%.

`NC(=O)c1sc(-n2cnc3cc(C(F)(F)F)ccc32)cc1OCc1ccccc1Br`: the inhibition in test [1] is 1.95%; in test [2], 1.54%; in test [3], 2.43%; in [4], 0.68%; in [5] it was -0.08%; in test [6], -0.31%. Further, the inhibition in [7] worked out at 4.18%; in test [8], 2.29%; in test [9], 2.17%; in [10], 2.18%.

For the compound `CCn1c(-c2nonc2N)nc2c(C#CCN)ncc(OCCCN)c21`, the inhibition in test [1] was 15.3%; in test [2], 1.23%; in [3], 5.38%; in test [4] it was -0.28%; in [5] it was 8.17%; in test [6] it was 5.66%. In addition, the inhibition in test [7] was 40.1%; in test [8], 0.48%; in test [9], 4.78%; in [10], 2.63%.

As to `COc1cccc(COc2cc(-n3cnc4ccccc43)sc2C(N)=O)c1`, the inhibition was 2.04% in test [1]; 3.04% in test [2]; 0.63% in test [3]; -0.02% in test [4]; -0.45% in [5]; -1.95% in test [6]. For the same compound, the inhibition was -0.21% in [7], 0.92% in test [8], 2.35% in test [9] and -0.66% in test [10].

The inhibition is the drop in the measured response relative to a control, in per cent.
